We go through 18 compounds from ChEMBL document CHEMBL1961873, “Compounds: GSK PKIS; Assays: Nanosyn kinase panel” (2012).
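Note: each reported value is a mean percent inhibition of Aurora-A.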

The target in the assay is T1, Aurora kinase A (Homo sapiens) (UniProt O14965).
T1 sequence (whole entry): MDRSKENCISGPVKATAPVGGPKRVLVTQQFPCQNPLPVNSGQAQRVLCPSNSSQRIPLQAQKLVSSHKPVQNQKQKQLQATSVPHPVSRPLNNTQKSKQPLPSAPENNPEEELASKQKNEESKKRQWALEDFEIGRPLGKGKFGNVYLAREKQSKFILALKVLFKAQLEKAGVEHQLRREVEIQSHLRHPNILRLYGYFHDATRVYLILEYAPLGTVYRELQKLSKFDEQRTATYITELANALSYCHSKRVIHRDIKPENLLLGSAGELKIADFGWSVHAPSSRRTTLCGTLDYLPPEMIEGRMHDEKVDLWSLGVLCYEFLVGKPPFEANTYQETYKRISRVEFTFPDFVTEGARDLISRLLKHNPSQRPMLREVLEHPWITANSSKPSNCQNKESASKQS
The settings on record: at 0.1 µM.
Take `COc1ccc(-c2ccncc2)cc1C(N)=O`: the inhibition was found to be 2.92%.
Then `CCc1cccc(NC(=O)Nc2ccc(Oc3ccc4nc(NC(=O)OC)[nH]c4c3)cc2)c1`, with 2.16%; and `O=C1NC(=O)C(c2ccc(Cl)cc2)=C1Nc1ccc(Cl)c(C(=O)O)c1`, with -3.12%.
Then `CCn1c(-c2nonc2N)nc2cncc(C(=O)N3CCNCC3)c21`, with 5.21%.
Then `CN(C)c1cc2c(Nc3ccc4nc(Cc5ccccc5)[nH]c4c3)ncnc2cn1`, with 3.28%; and `Nc1nc(-c2ccc3c(c2)C(=Cc2cc(Br)c(O)c(Br)c2)C(=O)N3)cs1`, with -1.16%.
As for `Nc1nc(-c2ccccn2)c(-c2ccc3ncccc3n2)s1`, the inhibition turned out to be 2.15%.
Then `Nc1ncnc2occ(-c3ccc(NC(=O)Nc4cc(C(F)(F)F)cc(C(F)(F)F)c4)cc3)c12`, with 2.66%.
Take `NS(=O)(=O)c1cccc(-c2ccc3c(NC(=O)C4CC4)n[nH]c3c2)c1`: the inhibition was -1.3%.
Then `CCN1CCC(CC(=O)Nc2n[nH]c3nc(-c4cccs4)c(Br)cc23)CC1`, with -2.72%; and `Cc1cccc(-c2n[nH]cc2-c2ccc3ncccc3n2)n1`, with 2.76%.
The result for `COC(=O)Nc1nc2cc(Oc3cccc(NC(=O)Nc4cc(C(F)(F)F)ccc4F)c3)ccc2[nH]1` reads 1.04%.
For the compound `CNC(=O)c1cncc(/C=C/c2c(Cl)cccc2Cl)c1`, the inhibition came out at 0.59%.
The result for `Cc1nnc(-c2ccc(C)c(-c3ccc(C(=O)Nc4cccc(C#N)c4)cc3)c2)o1` reads 0.8%; that for `CC(=O)Nc1cccc(C#Cc2cncnc2Nc2ccc(OCc3cccc(F)c3)c(Cl)c2)n1`, -0.41%.
As for `O=C1NC(=O)C(c2cccc(Cl)c2)=C1Nc1ccc(O)c(Cl)c1`, the inhibition came out at 2.24%.
For the compound `CC(C)=Cc1cccc2c1/C(=N/Nc1ccc(S(N)(=O)=O)cc1)C(=O)N2`, the inhibition is 25.6%.
For the compound `COc1cc2ncn(-c3cc(OCc4ccccc4C(F)(F)F)c(C(N)=O)s3)c2cc1OC`, the inhibition was 1.39%.
